Laboratory results reported in PubChem BioAssay.
The source made the active and inactive calls. Unless noted, the rule behind the calls is not given here.

Assays:
[1] = kinase inhibitors against Plasmodium liver-stage infection, cell-based, known kinase inhibitor set, luminescence, hepatoma host viability (AID 624392); conditions: Plasmodium liver stage in hepatoma cells, luciferase luminescence, concentration not given here; liver cell % of control: measured here: host liver cell viability; parasite % of control: stronger effect = lower value;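 note: infected cells incubated roughly two days before readout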
[2] = modulators of glucocorticoid suppression of NF-kB, cell-based, luciferase, IL-1B stimulus, dexamethasone (AID 624486); conditions: NF-kB luciferase reporter, IL-1B + dexamethasone, luminescence; percent of negative control (+Dex): actives lie on both sides, concentration not given here; z-score: measured here: IL-1B alone, no Dex;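 for percent of negative control (+Dex): 100% = mean signal of vehicle control wells on the plate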
[3] = kinase inhibitors altering Pseudomonas killing of worms, whole organism (AID 651566);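 note: tested at 14 µM; sign flipped so higher z means a lower ratio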; conditions: C. elegans killed by P. aeruginosa, survival ratio
[4] = activators of macrophage pro-inflammatory response, cell-based, murine, luminescence (AID 652131); conditions: murine macrophage pro-inflammatory reporter, stronger effect = higher value
[5] = target: Cellular tumor antigen p53 (Homo sapiens) (UniProt P04637); assay: kinase inhibitors altering GFP-p53 stability in HPV16-positive cells, imaging, known kinase inhibitor set, EGFP/DsRed ratio (AID 1053116); conditions: stronger effect = higher value; EGFP object count: measured here: GFP-p53 positive objects count;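 note: cells exposed to compounds for 24 h at 37 °C before reading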
Chain of Cellular tumor antigen p53 (Homo sapiens) (P04637 whole entry, looked up): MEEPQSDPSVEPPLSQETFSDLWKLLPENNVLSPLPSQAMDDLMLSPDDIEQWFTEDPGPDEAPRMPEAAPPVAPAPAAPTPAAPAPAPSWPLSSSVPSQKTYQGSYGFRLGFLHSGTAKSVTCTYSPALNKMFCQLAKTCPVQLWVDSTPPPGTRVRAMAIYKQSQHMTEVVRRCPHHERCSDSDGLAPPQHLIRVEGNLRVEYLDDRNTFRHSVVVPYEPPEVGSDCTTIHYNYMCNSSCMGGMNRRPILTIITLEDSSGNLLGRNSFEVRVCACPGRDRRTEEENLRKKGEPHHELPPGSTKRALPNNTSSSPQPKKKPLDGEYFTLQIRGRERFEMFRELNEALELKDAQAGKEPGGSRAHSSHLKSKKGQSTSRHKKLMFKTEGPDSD

[6] = IRF3 reporter activation in THP-1 macrophages, cell-based, PMA-stimulated THP-1, luminescence (AID 1053176); conditions: PMA-differentiated THP-1, IRF3 reporter luminescence; stronger effect = higher value
[7] = survival rescue of mitochondrial mutant cells in low glucose, primary screen, MELAS cybrids, Rieske KO mouse fibroblasts, CellTiter-Glo (AID 1508586;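 active = mean z-score across replicates of 1.96 or higher in either the MELAS or the Rieske mutant cell line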;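 note: z relative to plate mean and SD of compound and empty wells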)
[8] = MELAS cybrid survival, CellTiter-Glo 48 h, stronger effect = higher value
[9] = Rieske KO mouse fibroblast survival, CellTiter-Glo 72 h

Structure (SMILES)	liver cell % of control [1] [%]	parasite % of control [1]	percent of negative control (+Dex) [2]	z-score [2]	z-score [3]	z-score [4]	EGFP object count [5]	EGFP/DsRed ratio [5]	fraction signal [6]	z-score [7, 8]	z-score [7, 9]
CCn1c(-c2nonc2N)nc2cnc(Oc3cccc(NC(=O)c4ccc(N(C)C)cc4)c3)cc21	88.6	248% (inactive)	96% (inactive)	-0.295	-0.06 (inactive)	1.22 (inactive)	3.5	0.117 (inactive)	-0.0105 (inactive)	0.0951 (inactive)	0.0229
CN(C)CCCn1c(-c2nonc2N)nc2cnccc21	105	124% (inactive)	91% (inactive)	0.395	0.105 (inactive)	-0.067 (inactive)	3.5	0.0389 (inactive)	-0.0015 (inactive)	-0.855 (inactive)	-0.298
Clc1ccc(CNc2nccc(-c3cnn4ncccc34)n2)cc1	78.2	176% (inactive)	26.5% (active)	-7.22	0.125 (inactive)	-1.14 (inactive)	1	0.0281 (inactive)	0 (inactive)	0.484 (inactive)	-0.266
COc1cc(N2CCN(C(C)C)CC2)ccc1Nc1nc(Nc2cccc3ncccc23)c2cc[nH]c2n1	96.4	180% (inactive)	92.5% (inactive)	-0.235	0.32 (inactive)	-0.489 (inactive)	1	0.00687 (inactive)	-0.0005 (inactive)	-1.02 (inactive)	-0.0497
COc1cccc(-n2ncc3c(N/N=C/c4ccncc4)ncnc32)c1	106	21.2% (inactive)	156% (active)	0.175	0.485 (inactive)	0.337 (inactive)	14	0.38 (inactive)	0.0245 (inactive)	-0.213 (inactive)	0.531
